Test results: PubChem BioAssay (NCI)
About 83,000 compounds went through this panel and 20% of them were active in at least one assay; those are over-represented in the sample as a whole.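 Assay: single dose, 48 h. Readout: percent growth (0 = no net growth; negative = cell death). Active: <10.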 The source made the active and inactive calls.

How the values were obtained:
Assay in all cases: NCI-60 one-dose screen, 48 h (100 = growth as untreated, 0 = no growth, -100 = all killed)
Conditions in all cases: 10 µM unless noted
NCI-H23 lung = system: NCI-H23 lung
NCI-H226 lung = system: NCI-H226 lung
NCI-H322M lung = system: NCI-H322M lung
HOP-62 NSCLC = system: HOP-62 NSCLC
NCI-H460 lung = system: NCI-H460 lung
HOP-92 NSCLC = system: HOP-92 NSCLC
NCI-H522 lung = system: NCI-H522 lung
A549/ATCC NSCLC = system: A549/ATCC NSCLC
786-0 renal = system: 786-0 renal
COLO 205 colon = system: COLO 205 colon

Measured: growth

COc1ccc2c(c1OC)C(=O)O[C@@H]2[C@H]1c2c(c(C#CC#Cc3ccc(F)c(F)c3)c3c(c2OC)OCO3)CCN1C
inactive: NCI-H23 lung 90.3% | NCI-H226 lung 95.1% | NCI-H322M lung 88.8% | HOP-62 NSCLC 68% | NCI-H460 lung 103% | HOP-92 NSCLC 82.3% | NCI-H522 lung 86.5% | A549/ATCC NSCLC 67.8% | 786-0 renal 93% | COLO 205 colon 84.7%

Cc1cn(-c2cc(NC(=O)c3ccc(C)c(Nc4nccc(-c5cnccn5)n4)c3)cc(C(F)(F)F)c2)cn1
inactive: NCI-H23 lung 73% | NCI-H226 lung 86.9% | NCI-H322M lung 95.3% | HOP-62 NSCLC 55.9% | NCI-H460 lung 61.7% | HOP-92 NSCLC 89% | NCI-H522 lung 43.1% | A549/ATCC NSCLC 62.5% | 786-0 renal 97.7% | COLO 205 colon 25.3%

CC(=O)OC(C(=O)c1ccccc1)c1ccccc1 (stereo not given)
inactive: NCI-H23 lung 111% | NCI-H226 lung 98.9% | NCI-H322M lung 99.8% | HOP-62 NSCLC 103% | NCI-H460 lung 101% | HOP-92 NSCLC 58% | NCI-H522 lung 90.6% | A549/ATCC NSCLC 106% | 786-0 renal 100% | COLO 205 colon 107%

O=C1C=CC2(NN=C(c3ccccc3)N2c2cccc(Cl)c2)c2cccc(O)c21 (stereo not given)
inactive: NCI-H23 lung 26.3% | NCI-H226 lung 85.6% | NCI-H322M lung 95.1% | HOP-62 NSCLC 37.9% | NCI-H460 lung 85.1% | HOP-92 NSCLC 110% | NCI-H522 lung 51.3% | A549/ATCC NSCLC 33.2% | 786-0 renal 107% | COLO 205 colon 103%

C=CCn1c(=O)c2cnc(Nc3ccc(N4CCN(C)CC4)cc3)nc2n1-c1cccc(C(C)(C)O)n1
inactive: NCI-H226 lung 40% | NCI-H322M lung 14.1% | NCI-H460 lung 12% | HOP-92 NSCLC 49.2% | A549/ATCC NSCLC 15.9% | 786-0 renal 14%
active: NCI-H23 lung 2.22% | HOP-62 NSCLC 2.56% | NCI-H522 lung -45.8% | COLO 205 colon -29.5%

COC(=O)N[C@@H](C)CNc1nccc(-c2cn(C(C)C)nc2-c2cc(Cl)cc(NS(C)(=O)=O)c2F)n1
active: COLO 205 colon 4.94%
inactive: NCI-H23 lung 59.2% | NCI-H226 lung 94.9% | NCI-H322M lung 78.7% | HOP-62 NSCLC 72.7% | NCI-H460 lung 91.2% | HOP-92 NSCLC 49.7% | NCI-H522 lung 44.2% | A549/ATCC NSCLC 53.4% | 786-0 renal 48.6%

COc1ncc(-c2ccc3nccc(-c4ccnnc4)c3c2)cc1NS(=O)(=O)c1ccc(F)cc1F
active: NCI-H23 lung 3.23% | NCI-H226 lung -4.7% | NCI-H322M lung -31.1% | HOP-62 NSCLC -14.1% | NCI-H460 lung 5.35% | HOP-92 NSCLC -1.41% | NCI-H522 lung -44% | A549/ATCC NSCLC -61.6% | 786-0 renal 4.21% | COLO 205 colon -83.2%

COc1cc(-c2nc(C(=O)NCC(=O)O)nn2-c2ccc(Cl)cc2)cc(OC)c1OC
inactive: NCI-H23 lung 97.5% | NCI-H226 lung 87.1% | NCI-H322M lung 102% | HOP-62 NSCLC 104% | NCI-H460 lung 110% | HOP-92 NSCLC 106% | NCI-H522 lung 97.1% | A549/ATCC NSCLC 96.6% | 786-0 renal 103% | COLO 205 colon 108%

CCOc1cccc(/C=N/NC(=O)c2ccccc2Nc2ccnc(C(F)(F)F)c2)c1O
inactive: NCI-H23 lung 21.6% | NCI-H322M lung 22.2% | HOP-92 NSCLC 25.2% | NCI-H522 lung 16.6% | A549/ATCC NSCLC 15%
active: NCI-H226 lung -15.2% | HOP-62 NSCLC -7.4% | NCI-H460 lung -8.7% | 786-0 renal 3.64% | COLO 205 colon 9.3%

CN1C/C=C\CCOc2cccc(c2)-c2ccnc(n2)Nc2cccc(c2)C1
active: NCI-H23 lung -56.6% | NCI-H226 lung -33.7% | NCI-H322M lung -17.7% | HOP-62 NSCLC -44.5% | NCI-H460 lung -73.6% | HOP-92 NSCLC -15.5% | NCI-H522 lung -70.1% | A549/ATCC NSCLC -50.1% | 786-0 renal -85.9% | COLO 205 colon -81.6%

Clc1nc(Cl)c2ncn(C/C=C\Cn3cnc4c(Cl)nc(Cl)nc43)c2n1
inactive: NCI-H322M lung 21.4% | HOP-62 NSCLC 23.4%
active: NCI-H23 lung 9.28% | NCI-H226 lung -59.2% | NCI-H460 lung 3.79% | HOP-92 NSCLC -34.2% | NCI-H522 lung -76.7% | A549/ATCC NSCLC -7.32% | 786-0 renal -9.15% | COLO 205 colon -41.1%

Cc1cc(N2CCCC2)nc(N(CCCNc2ccnc3cc(Cl)ccc23)Cc2ccc3c(c2)OCO3)n1
inactive: NCI-H23 lung 20.9% | NCI-H226 lung 50.4% | A549/ATCC NSCLC 13.2%
active: NCI-H322M lung 8.23% | HOP-62 NSCLC -17.4% | NCI-H460 lung 5.83% | HOP-92 NSCLC -36% | NCI-H522 lung -28.1% | 786-0 renal -88.8% | COLO 205 colon -73.8%

CCNC(=O)C#Cc1ccc2c(C(=Nc3ccc(CN(C)C)cc3)c3ccccc3)c(O)[nH]c2c1
inactive: NCI-H23 lung 14% | NCI-H226 lung 38.6% | NCI-H322M lung 14.4% | NCI-H460 lung 16.5% | NCI-H522 lung 48.9% | 786-0 renal 24.2%
active: HOP-62 NSCLC 4.11% | HOP-92 NSCLC -66.8% | A549/ATCC NSCLC 6.49% | COLO 205 colon -41%

Cn1cc(-c2ncnc3ccc(-c4cnc(Cl)c(NS(C)(=O)=O)c4)cc23)c2ccccc21
active: NCI-H322M lung 0.878% | NCI-H460 lung 8.88% | HOP-92 NSCLC -8.63% | A549/ATCC NSCLC 6.57%
inactive: NCI-H23 lung 29.7% | NCI-H226 lung 16.4% | HOP-62 NSCLC 16.2% | NCI-H522 lung 17% | 786-0 renal 12% | COLO 205 colon 16.4%

CCc1cc2c(c3ccc(C(=O)CBr)cc13)CCCC2
inactive: NCI-H23 lung 89.1% | NCI-H226 lung 92.2% | NCI-H322M lung 77.5% | HOP-62 NSCLC 91.6% | NCI-H460 lung 109% | HOP-92 NSCLC 109% | NCI-H522 lung 88.3% | A549/ATCC NSCLC 93% | 786-0 renal 99.7% | COLO 205 colon 102%
